# Measured values as given in article PMC5540273 (PLoS ONE, 2017).
# Tested on: TNK2
# Details: concentration: 1 μM,replicates: in singlicate; n = 1
# 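Further: KINOMEscan kinase panel screen.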
row,SMILES,%Inh [%]
1,Cc1cccc(-c2nc(Nc3ccncc3)c3sccc3n2)n1 [GW869641],0
2,COc1cc2ncn(-c3cc(OCC4CCCCC4)c(C(N)=O)s3)c2cc1OC [GSK204559],4
3,Cn1cc(-c2cccc3c(N)c(C(N)=O)nnc23)cn1,0
4,NC(=O)Nc1sc(-c2ccc(F)cc2)cc1C(N)=O [GW789449],26
5,c1ccc(Oc2ccc(Nc3ccnc4ccc(-c5ccccn5)cc34)cc2)cc1 [GW407034],23
6,Cn1ccc2ncnc(Oc3ccc(NC(=O)Nc4cnn(C(C)(C)C)c4)c(Cl)c3)c21,0
7,Cc1ccc(Nc2ccnc(Nc3ccc4c(c3)CS(=O)(=O)C4)n2)cc1O.Cl [GW579362],80
8,Cc1ccc(C(=O)Nc2ccc(Oc3ccc4nc(NC(=O)C5CC5)cn4c3)c(F)c2)c(=O)n1-c1ccccc1,0
9,CC(C(=O)NC1CCN(c2ccnc(Nc3ccc(F)cc3)n2)C1)c1ccc(Cl)cc1 (stereo not drawn) [GSK1379713],0
10,COC(=O)Nc1nc2cc(Oc3ccc(NC(=O)Nc4cc(C(F)(F)F)ccc4Cl)cc3)ccc2[nH]1.Cl [GW697465],8
11,CCOC(=O)N1CCC(n2cnc(-c3ccc(F)cc3)c2-c2ccnc(N)n2)CC1 [SB-219952],12
12,Cn1ccc2ncnc(Oc3ccc(NC(=O)Nc4cc(C(C)(C)C)on4)c(Cl)c3)c21,0
